Screens deposited in PubChem BioAssay by National Center for Advancing Translational Sciences (NCATS).
An excerpt weighted towards active compounds, which were near 15% of everything screened.
12-LOX inh: ALOX12 (human) lipoxygenase inhibition; purified 12hLO, xylenol orange hydroperoxide absorbance; Potency, µM (series often up to 108 µM), without a hit: top-dose activity change, negative = inhibition, usual class: inhibitors; hit rate 1.1% among 580,000
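Purified human 12hLO at 150 nM in 25 mM Hepes, 0.01% Triton X-100, pH 7.0, preincubated 15 min at room temperature with compound. Reaction started with 40 uM arachidonic acid, 30 min at room temperature. Hydroperoxide measured by Fe-xylenol orange, 573/405 nm absorbance ratio.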
RORgamma inh: ROR gamma (mouse) transcription inhibition; Potency, µM (highest dose often 53.6 µM), inactives show at the top dose activity change, negative = inhibition, hits mostly inhibitors; hit rate 5.4% among 310,000; Drosophila S2 Gal4-RORgamma UAS-luciferase reporter, 20 h; also: nearly all actives have a fitted effect of over 60% in size
Target sequence (P51450 whole entry, looked up, the tested form may be a part): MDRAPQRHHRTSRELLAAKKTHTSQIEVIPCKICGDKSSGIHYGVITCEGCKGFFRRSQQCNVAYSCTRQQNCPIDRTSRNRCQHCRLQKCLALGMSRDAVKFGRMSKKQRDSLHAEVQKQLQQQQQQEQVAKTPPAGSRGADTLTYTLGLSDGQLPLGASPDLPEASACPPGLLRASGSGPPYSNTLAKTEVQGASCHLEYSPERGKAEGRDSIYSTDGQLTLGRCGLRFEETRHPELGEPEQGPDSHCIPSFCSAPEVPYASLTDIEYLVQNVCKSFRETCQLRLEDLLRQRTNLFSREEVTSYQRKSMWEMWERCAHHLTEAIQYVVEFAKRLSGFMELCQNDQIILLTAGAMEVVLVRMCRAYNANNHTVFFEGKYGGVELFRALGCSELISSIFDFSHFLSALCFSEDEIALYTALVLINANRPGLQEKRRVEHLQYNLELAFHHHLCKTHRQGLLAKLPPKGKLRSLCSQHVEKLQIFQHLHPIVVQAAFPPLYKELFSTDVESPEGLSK
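Stably transfected Drosophila Schneider cells are the test system, with ROR gamma fused to Gal4 and luciferase under UAS control; luminescence is read after 20 hr of 700 uM copper sulfate induction at ambient temperature.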
Gal4-VP16 FLuc: inhibits Gal4-VP16 luciferase reporter, ROR gamma counter-screen; Potency, µM (highest dose often 53.6 µM), for inactives: at the top dose activity, negative = inhibition, actives largely listed as inhibitors; hit rate 3.5% among 310,000; Drosophila S2 Gal4-VP16 UAS-luciferase, luminescence, 20 h; AID 2546;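 also: Gal4-VP16 expression switched on by copper sulfate through the metallothionein promoter; nearly all actives have a fitted effect of over 50% in size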
TDP1 cell noCPT: qHTS for Inhibitors of human tyrosyl-DNA phosphodiesterase 1 (TDP1): qHTS in cells in absence of CPT; hit rate 15% among 420,000; Potency, µM (highest dose often 46.2 µM), inactives show top-dose activity change, negative = growth inhibition, most hits filed as inhibitors; DT40 Tdp1-/- hTDP1 cells, no CPT, ATP luminescence, 48 h; also: nearly all actives have a fitted effect of over 55% in size
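DT40 Tdp1-/-;hTDP1 cells, no CPT (DMSO vehicle only), 400 cells/well; compounds pin-transferred; ≥48 hr, 37 °C; CellTiter-Glo 30 min RT dark, luminescence read.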
ELG1 repair inh: inhibitors of ELG1-dependent DNA repair in HEK293T cells | HEK293T ELG1-luciferase reporter, luminescence, 16 h; DNA damage induced by 5-fluorouridine | Potency, µM (doses to about 46.1 µM), without a hit: at the highest dose activity change, negative = inhibition, hits mostly inhibitors | hit rate 2.3% among 330,000 | AID 504467; also: nearly all actives have a fitted effect of over 55% in size
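Cells (2,000 per well) received 5-fluorouridine plus test compound or DMSO and were incubated 16 hr at 37 °C, 5% CO2. Luciferase activity was read by luminescence 30 min after ONE-Glo addition; signal suppression marked inhibition of damage-induced ELG1 function.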
TDP1 cell CPT: DT40-hTDP1 cell growth loss with CPT; chicken DT40 Tdp1-/-;hTDP1 cells + 20 nM CPT, ATP luminescence, 48 h; Potency, µM (titrated, usually from 46.2 µM), for inactives: at the top dose activity change, negative = growth inhibition, actives largely listed as inhibitors; hit rate 12% among 420,000; also: nearly all actives have a fitted effect of over 55% in size
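Chicken DT40 Tdp1-/- cells stably complemented with human TDP1 were seeded at 400 cells/well in medium containing 20 nM camptothecin, exposed to pin-transferred compounds, and grown at 37 °C for at least 48 hr. Viability was read as ATP luminescence.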
* = called active by the depositor; ! = not confirmed by another sample; [ ] = remark or other dose. Calls follow the shape of the dose curve; as a rule, active = well fitted curve in the direction sought with a large enough effect; inconclusive = small, poorly fitted or top-dose-only effect, or another doubt; inactive = no such curve, though single readings can be large; an effect the other way counts as inactive or inconclusive. % is scaled to controls: 0 for no effect and ±100 for the full control effect; potency is read from the fitted curve at half-maximal effect.

`CN(Cc1ccccc1)C[C@H]1CN2CC[C@H]1C[C@@H]2CNC(=O)Nc1ccccc1` gave 12-LOX inh -4%[176 µM].
Screening O=[S+]1([O-])NC2(CCN(Cc3ccccn3)C2)CNc2ccccc21 (stereo unspecified) returned 12-LOX inh 58%.
`Cc1cc(=O)oc2cc(OCC(=O)N3C[C@H]4C[C@@H](C3)c3cccc(=O)n3C4)c(Cl)cc12` gave 12-LOX inh 3%, RORgamma inh 3%, Gal4-VP16 FLuc 0%, TDP1 cell noCPT -2%, ELG1 repair inh inconclusive and TDP1 cell CPT 1%.
Screening COc1ccccc1C1Nc2ccccc2-n2c(-c3ccccc3)c3c(=O)n(C)c(=O)n(C)c3c21 (stereo unspecified) returned 12-LOX inh -25%, TDP1 cell noCPT 6.5µM* and TDP1 cell CPT -102%.
`Cn1nc(-c2ccccc2)cc1[C@H]1CN2CC[C@H]1C[C@@H]2CNS(C)(=O)=O` gave 12-LOX inh 47%[176 µM].
`C[C@@H](Cc1ccccc1)NCCC(c1ccccc1)c1ccccc1` gave RORgamma inh -10%[16.9 µM], Gal4-VP16 FLuc -5%[17 µM], TDP1 cell noCPT 6.4µM* and TDP1 cell CPT inconclusive.
For COC(=O)C1=C(c2cc3ccccc3o2)C[C@@H]2CC[C@H]1N2C(=O)N1CCC(O)CC1 the results were 12-LOX inh -23%, TDP1 cell noCPT 23µM* and TDP1 cell CPT inconclusive.
Screening COc1ccc(CC(N)c2csc(NC(=O)Nc3ccccc3Oc3ccccc3)n2)cc1 (stereo unspecified) returned 12-LOX inh inconclusive, TDP1 cell noCPT 16µM* and TDP1 cell CPT inconclusive.
For CCOC(=O)[C@]12Cc3c(cc(OC)c(OC)c3OC)[C@H]1N(C)C(=O)c1ccccc12 the results were 12-LOX inh 92%, TDP1 cell noCPT 21µM* and TDP1 cell CPT inconclusive.
`O=C1NC2(CN(CC3CC3)C2)Oc2ccccc21` gave 12-LOX inh 31%[176 µM].
For CCNC(=S)NCCC1=c2ccccc2=N/C1=C\c1c(O)n(C)c(=O)n(C)c1=O the results were 12-LOX inh inconclusive, RORgamma inh inconclusive, Gal4-VP16 FLuc 3%, TDP1 cell noCPT 21µM*, ELG1 repair inh inconclusive and TDP1 cell CPT inconclusive.
Screening COc1ccc(NC2CC(=O)N(C(C)C)C2=O)cc1 (stereo unspecified) returned 12-LOX inh 4µM*, RORgamma inh inconclusive, Gal4-VP16 FLuc inconclusive, TDP1 cell noCPT 0%, ELG1 repair inh inconclusive and TDP1 cell CPT 6%.
Screening C/C(=N\NC(N)=S)C12CC3CC(CC(C3)C1)C2 returned 12-LOX inh inconclusive, RORgamma inh 1.8µM*, Gal4-VP16 FLuc 2.5µM*, TDP1 cell noCPT 15µM*, ELG1 repair inh inconclusive and TDP1 cell CPT 23µM*.
`COc1cccc(CC(=O)N2CCN(CCC(=O)NC(N)=O)CC2)c1` gave 12-LOX inh 14%.
`CN1C(=O)CN=C(c2ccc(Cl)cc2)c2cc(Cl)ccc21` gave 12-LOX inh -29%, RORgamma inh 10%, Gal4-VP16 FLuc -5%, TDP1 cell noCPT inconclusive, ELG1 repair inh inconclusive and TDP1 cell CPT 12%.
For Cc1cc(C(=O)N2CCC3(CC2)NCc2ccccc2-n2ccnc23)nn1C the results were 12-LOX inh 28%.
